Measurements reported in PubChem BioAssay.
The source made the active and inactive calls.

Assays:
[1] = test system: PRMT1 (protein arginine N-methyltransferase 1); assay: PRMT1 binders on small-molecule microarrays, primary screen, biochemical, small-molecule microarray, 635 nm fluorescence (AID 1088); conditions: small-molecule microarray binding, higher = more signal;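 note: binding of Prmt1 protein to compounds spotted on small-molecule microarray slides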
[2] = yeast growth modulation, basal conditions, primary screen, YJM789 clinical isolate, OD600, 24 h (AID 1089);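 note: growth of clinical yeast isolate S. cerevisiae YJM 789 seeded 1000 cells per well; test concentration not given here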; conditions: S. cerevisiae YJM789 growth, higher = more signal, called active from +8 up or from −8 down
[3] = fission yeast growth modulation, primary screen, strain 972, OD600, 24 h, no modulator (AID 1090);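 note: basal condition with compound alone and no growth modifier present; test concentration not given here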; conditions: S. pombe 972 growth, higher = more signal, called active from +8 up or from −8 down
[4] = S. cerevisiae growth modulation with rapamycin, primary screen, strain BY4716, OD600, 96 h (AID 1091); conditions: higher = more signal, called active from +8 up or from −8 down; note: test concentration not given here
[5] = target: Torsin-1A-interacting protein 2 (Homo sapiens) (UniProt Q8NFQ8); assay: LULL1 binders on small-molecule microarray, primary screen, cell lysate, human LULL1 lysate, 635/667 nm fluorescence (AID 1092); conditions: hLULL1 lysate binding, 635 nm fluorescence, higher = more signal;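 note: probe is lysate of COS7 cells overexpressing human LULL1; score merges per-feature 667 nm fluorescence with signal-to-noise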
Chain of Torsin-1A-interacting protein 2 (Homo sapiens) (Q8NFQ8 whole entry, looked up): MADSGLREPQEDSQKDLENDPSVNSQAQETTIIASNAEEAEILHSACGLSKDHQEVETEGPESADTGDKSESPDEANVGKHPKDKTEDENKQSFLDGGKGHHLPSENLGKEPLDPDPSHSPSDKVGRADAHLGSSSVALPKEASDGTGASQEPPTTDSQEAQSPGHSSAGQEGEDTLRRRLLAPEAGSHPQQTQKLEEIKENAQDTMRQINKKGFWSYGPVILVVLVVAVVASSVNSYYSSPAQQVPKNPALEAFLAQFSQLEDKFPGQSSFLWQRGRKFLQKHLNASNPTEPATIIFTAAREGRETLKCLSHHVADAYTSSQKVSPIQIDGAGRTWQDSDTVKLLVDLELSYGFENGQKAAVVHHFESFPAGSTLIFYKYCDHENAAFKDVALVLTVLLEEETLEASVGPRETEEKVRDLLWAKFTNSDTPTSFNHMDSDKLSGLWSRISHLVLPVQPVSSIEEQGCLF

[6] = E. coli growth modulation, two-sided OD650, primary screen, E. coli filamentation project, strain DRC41, 24 h (AID 1093); conditions: OD650, 24 h, higher = more signal, called active from +8 up or from −8 down;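 note: MC1000 strain lacking acrAB efflux and sulA so SOS filamentation is blocked; test concentration not given here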
[7] = small-molecule microarray binders of probe aLefty2, primary screen, biochemical, biotinylated probe, 635/667 nm fluorescence (AID 1094); conditions: higher = more signal;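 note: score merges spot fluorescence near 667 nm with spot signal-to-noise ratio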
[8] = test system: Noggin (protein binding on small-molecule microarray); assay: Noggin binders on small-molecule microarray, primary screen, biochemical, 635/667 nm fluorescence (AID 1095); conditions: 635 nm fluorescence, higher = more signal;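 note: score merges 667 nm feature fluorescence with signal to noise over triplicate slides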
[9] = target: Neurogenic locus notch homolog protein 3 (Homo sapiens) (UniProt Q9UM47); assay: NOTCH3 binders on small-molecule microarray, primary screen, biochemical, 635/667 nm fluorescence (AID 1096); conditions: NOTCH3 binding, 635 nm fluorescence, higher = more signal
Chain of Neurogenic locus notch homolog protein 3 (Homo sapiens) (Q9UM47 whole entry, looked up): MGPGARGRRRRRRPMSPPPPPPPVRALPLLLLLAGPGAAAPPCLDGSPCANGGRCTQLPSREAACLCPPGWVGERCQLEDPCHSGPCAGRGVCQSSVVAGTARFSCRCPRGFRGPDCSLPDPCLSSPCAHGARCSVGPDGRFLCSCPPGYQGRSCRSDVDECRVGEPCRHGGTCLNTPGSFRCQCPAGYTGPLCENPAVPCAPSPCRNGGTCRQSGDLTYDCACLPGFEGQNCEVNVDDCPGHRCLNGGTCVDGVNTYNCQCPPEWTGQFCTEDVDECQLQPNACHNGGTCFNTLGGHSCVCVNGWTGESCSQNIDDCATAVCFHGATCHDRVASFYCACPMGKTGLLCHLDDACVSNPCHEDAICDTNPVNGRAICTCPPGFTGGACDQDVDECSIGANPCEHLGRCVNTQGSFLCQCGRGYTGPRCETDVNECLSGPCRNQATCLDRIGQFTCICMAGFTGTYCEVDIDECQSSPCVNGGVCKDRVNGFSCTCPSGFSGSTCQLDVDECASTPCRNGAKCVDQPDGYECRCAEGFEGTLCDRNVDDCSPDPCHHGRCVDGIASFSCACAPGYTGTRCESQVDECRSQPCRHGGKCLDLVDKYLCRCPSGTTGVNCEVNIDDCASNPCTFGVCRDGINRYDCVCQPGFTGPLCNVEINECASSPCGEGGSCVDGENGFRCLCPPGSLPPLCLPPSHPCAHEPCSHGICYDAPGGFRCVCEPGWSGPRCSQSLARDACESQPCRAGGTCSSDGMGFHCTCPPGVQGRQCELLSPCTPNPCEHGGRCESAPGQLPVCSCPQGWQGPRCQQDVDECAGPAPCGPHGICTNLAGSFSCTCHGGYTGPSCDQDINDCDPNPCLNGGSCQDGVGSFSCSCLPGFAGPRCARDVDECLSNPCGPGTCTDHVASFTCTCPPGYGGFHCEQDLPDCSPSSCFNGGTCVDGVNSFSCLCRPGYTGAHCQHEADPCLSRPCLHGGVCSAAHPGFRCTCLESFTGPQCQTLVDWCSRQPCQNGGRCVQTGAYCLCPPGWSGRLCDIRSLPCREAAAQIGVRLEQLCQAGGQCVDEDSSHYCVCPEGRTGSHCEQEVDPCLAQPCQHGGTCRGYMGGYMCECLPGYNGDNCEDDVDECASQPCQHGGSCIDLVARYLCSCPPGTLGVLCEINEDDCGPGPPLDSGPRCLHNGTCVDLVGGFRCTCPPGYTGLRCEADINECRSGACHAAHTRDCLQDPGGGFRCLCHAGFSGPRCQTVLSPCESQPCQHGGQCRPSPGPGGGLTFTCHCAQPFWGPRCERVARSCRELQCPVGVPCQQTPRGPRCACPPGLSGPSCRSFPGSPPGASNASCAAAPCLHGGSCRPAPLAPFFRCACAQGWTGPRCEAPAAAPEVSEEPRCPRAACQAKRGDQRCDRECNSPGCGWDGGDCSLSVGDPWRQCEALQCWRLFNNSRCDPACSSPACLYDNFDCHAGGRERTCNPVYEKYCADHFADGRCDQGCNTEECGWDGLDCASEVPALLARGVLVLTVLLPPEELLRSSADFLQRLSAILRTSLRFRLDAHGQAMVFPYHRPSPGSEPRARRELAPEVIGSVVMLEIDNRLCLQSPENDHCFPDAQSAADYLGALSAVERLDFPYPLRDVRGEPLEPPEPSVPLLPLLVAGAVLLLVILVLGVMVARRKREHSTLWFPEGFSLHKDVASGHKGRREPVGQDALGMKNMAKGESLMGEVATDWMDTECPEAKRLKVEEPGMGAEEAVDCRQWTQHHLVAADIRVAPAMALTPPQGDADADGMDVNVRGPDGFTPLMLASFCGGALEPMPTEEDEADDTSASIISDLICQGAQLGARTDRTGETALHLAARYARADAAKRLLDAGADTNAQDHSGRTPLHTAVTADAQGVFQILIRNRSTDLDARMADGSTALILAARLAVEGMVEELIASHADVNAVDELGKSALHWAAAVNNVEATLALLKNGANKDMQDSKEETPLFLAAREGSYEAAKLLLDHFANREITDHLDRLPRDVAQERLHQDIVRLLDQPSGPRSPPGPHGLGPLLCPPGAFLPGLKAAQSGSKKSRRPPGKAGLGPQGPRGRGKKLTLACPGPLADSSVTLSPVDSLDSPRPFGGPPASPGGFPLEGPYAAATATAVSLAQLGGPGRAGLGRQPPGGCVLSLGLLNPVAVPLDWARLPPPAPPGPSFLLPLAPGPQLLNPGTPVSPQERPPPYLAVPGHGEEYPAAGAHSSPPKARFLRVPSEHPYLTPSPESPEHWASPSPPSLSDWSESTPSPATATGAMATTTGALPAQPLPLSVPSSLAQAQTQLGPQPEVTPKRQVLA

[10] = small-molecule microarray binders of probe aEGFR, primary screen, biochemical, biotinylated probe, 635/667 nm fluorescence (AID 1097); conditions: higher = more signal;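 note: probe is a biotinylated anti-EGFR antibody binding compounds printed on slides; score combines fluorescence near 667 nm and signal to noise of each spot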
[11] = test system: Plasmodium falciparum Sir2 (PF13_0152, Sir2A); assay: pfSir2 binders on small-molecule microarrays, primary screen, biochemical, small-molecule microarray, 635 nm fluorescence (AID 1098); conditions: small-molecule microarray binding, fluorescence 635 nm; higher = more signal;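 note: score merges spot fluorescence intensity with its signal-to-noise ratio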
[12] = small-molecule microarray binders of probe aDKK1, primary screen, biochemical, biotinylated probe, 635/667 nm fluorescence (AID 1099); conditions: higher = more signal;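 note: score merges 667nm spot fluorescence with signal to noise across triplicate slides; reference of the scale not given here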
[13] = small-molecule microarray binders of probe aCHRDL2, primary screen, biochemical, biotinylated probe, 635/667 nm fluorescence (AID 1100); conditions: higher = more signal
[14] = splicing luciferase reporter signal modulators, primary screen, spliceosome inhibition project, cell-based, HEK293, splice +/- reporter (AID 1101); conditions: luminescence, 24 h, higher = more signal, called active from +8 up or from −8 down;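 note: HEK293 cells carrying a splicing-competent luciferase reporter gene; test concentration not given here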
[15] = target: Fibroblast growth factor 10 (Homo sapiens) (UniProt O15520); assay: FGF10 binders on small-molecule microarrays, primary screen, biochemical, small-molecule microarray, 635 nm fluorescence (AID 1102); conditions: FGF10 binding, fluorescence 635 nm, higher = more signal
Chain of Fibroblast growth factor 10 (Homo sapiens) (O15520 whole entry, looked up): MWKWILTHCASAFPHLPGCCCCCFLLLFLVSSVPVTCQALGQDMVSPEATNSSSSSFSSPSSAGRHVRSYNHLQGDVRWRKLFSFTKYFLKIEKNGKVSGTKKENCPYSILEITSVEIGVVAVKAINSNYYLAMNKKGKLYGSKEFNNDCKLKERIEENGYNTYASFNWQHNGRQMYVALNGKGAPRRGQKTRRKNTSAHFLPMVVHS

[16] = test system: glycogen synthase kinase-3 (GSK3A per assay name; protocol says GSK3B); assay: GSK3 binders on small-molecule microarrays, primary screen, biochemical, small-molecule microarray, 635 nm fluorescence, GSK3A (AID 1103); conditions: small-molecule microarray binding, fluorescence 635 nm; higher = more signal; note: the record names both GSK3A and GSK3B
[17] = target: Epidermal growth factor receptor (Homo sapiens) (UniProt P00533); assay: EGFR binders on small-molecule microarrays, primary screen, biochemical, small-molecule microarray, 635 nm fluorescence (AID 1104); conditions: EGFR binding, higher = more signal;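 note: score merges 667 nm emission intensity with spot signal to noise over triplicate slides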
Chain of Epidermal growth factor receptor (Homo sapiens) (P00533 whole entry, looked up): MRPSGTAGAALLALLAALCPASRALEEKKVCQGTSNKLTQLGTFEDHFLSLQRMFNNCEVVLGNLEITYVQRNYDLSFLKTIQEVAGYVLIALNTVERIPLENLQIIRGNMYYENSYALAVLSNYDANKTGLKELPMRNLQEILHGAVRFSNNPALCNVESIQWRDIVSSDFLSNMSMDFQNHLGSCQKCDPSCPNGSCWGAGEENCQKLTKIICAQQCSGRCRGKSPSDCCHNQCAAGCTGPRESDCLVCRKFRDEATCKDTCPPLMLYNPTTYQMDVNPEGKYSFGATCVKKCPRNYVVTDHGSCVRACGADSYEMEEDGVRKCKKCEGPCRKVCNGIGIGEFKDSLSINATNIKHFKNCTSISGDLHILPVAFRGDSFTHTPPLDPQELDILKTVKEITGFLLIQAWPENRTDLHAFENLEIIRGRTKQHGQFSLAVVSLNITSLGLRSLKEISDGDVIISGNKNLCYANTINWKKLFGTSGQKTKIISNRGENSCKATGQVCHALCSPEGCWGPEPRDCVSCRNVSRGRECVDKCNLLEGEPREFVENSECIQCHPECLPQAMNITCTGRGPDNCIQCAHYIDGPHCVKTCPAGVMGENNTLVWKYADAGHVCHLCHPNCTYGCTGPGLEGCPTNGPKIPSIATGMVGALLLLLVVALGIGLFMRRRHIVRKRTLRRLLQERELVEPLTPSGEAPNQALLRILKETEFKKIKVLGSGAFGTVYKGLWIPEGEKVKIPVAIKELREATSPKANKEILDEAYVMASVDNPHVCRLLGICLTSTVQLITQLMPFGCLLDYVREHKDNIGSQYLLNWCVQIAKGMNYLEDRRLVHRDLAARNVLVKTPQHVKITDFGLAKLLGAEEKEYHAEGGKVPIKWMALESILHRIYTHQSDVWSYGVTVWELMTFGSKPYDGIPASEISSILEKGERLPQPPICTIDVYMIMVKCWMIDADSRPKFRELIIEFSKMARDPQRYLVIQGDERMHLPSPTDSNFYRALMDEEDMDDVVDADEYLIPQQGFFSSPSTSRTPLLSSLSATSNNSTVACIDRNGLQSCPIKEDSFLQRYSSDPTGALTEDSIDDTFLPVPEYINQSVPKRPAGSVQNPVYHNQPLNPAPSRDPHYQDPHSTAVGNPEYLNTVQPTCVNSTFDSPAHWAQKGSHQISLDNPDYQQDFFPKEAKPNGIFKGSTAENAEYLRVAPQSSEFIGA

[18] = target: Follistatin-related protein 3 (Homo sapiens) (UniProt O95633); assay: FSTL3 binders on small-molecule microarrays, primary screen, biochemical, small-molecule microarray, 635 nm fluorescence (AID 1105); conditions: FSTL3 binding, higher = more signal;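 note: score merges emission near 667 nm and signal to noise per printed spot across three slides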
Chain of Follistatin-related protein 3 (Homo sapiens) (O95633 whole entry, looked up): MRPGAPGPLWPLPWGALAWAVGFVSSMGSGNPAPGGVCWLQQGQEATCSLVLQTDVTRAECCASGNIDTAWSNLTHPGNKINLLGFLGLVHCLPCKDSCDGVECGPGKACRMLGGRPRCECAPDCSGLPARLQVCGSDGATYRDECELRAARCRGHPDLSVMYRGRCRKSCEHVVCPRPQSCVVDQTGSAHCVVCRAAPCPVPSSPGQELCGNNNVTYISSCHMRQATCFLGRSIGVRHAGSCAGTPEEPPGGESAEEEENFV

[19] = target: Dickkopf-related protein 1 (Homo sapiens) (UniProt O94907); assay: DKK1 binders on small-molecule microarrays, primary screen, biochemical, small-molecule microarray, 635 nm fluorescence scan (AID 1106); conditions: DKK1 binding, higher = more signal;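 note: score merges emission near 667 nm with signal to noise over three replicate slides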
Chain of Dickkopf-related protein 1 (Homo sapiens) (O94907 whole entry, looked up): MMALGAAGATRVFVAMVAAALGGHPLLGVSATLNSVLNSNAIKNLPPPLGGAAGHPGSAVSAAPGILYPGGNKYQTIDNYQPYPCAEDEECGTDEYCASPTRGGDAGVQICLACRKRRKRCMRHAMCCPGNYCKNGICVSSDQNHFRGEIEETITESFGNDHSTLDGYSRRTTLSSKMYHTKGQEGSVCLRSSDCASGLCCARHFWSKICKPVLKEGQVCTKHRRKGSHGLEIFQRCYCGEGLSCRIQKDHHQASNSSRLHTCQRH

[20] = test system: Inhibin beta A chain (activin A); assay: INHBA (activin A) binders on microarrays, primary screen, biochemical, small-molecule microarray, 635 nm fluorescence scan (AID 1107); conditions: small-molecule microarray binding, higher = more signal;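 note: mouse activin A protein probed at 4.33 µg/mL on printed slides; score merges bound-protein fluorescence near 667 nm with spot signal-to-noise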

SMILES | composite z-score [1] | z-score [2] | z-score [3] | z-score [4] | composite z-score [5] | z-score [6] | composite z-score [7] | composite z-score [8] | composite z-score [9] | composite z-score [10] | composite z-score [11] | composite z-score [12] | composite z-score [13] | z-score [14] | composite z-score [15] | composite z-score [16] | composite z-score [17] | composite z-score [18] | composite z-score [19] | composite z-score [20]
O=C1C[C@@H](O)[C@@H](O)[C@@H]2[C@@H]3C(=O)N(C[C@@H]4CCCO4)C(=O)[C@@H]3CC[C@H]12 | 0.578 | 0.788 (inactive) | -0.563 (inactive) | 0.672 (inactive) | 0.493 | 0.701 (inactive) | -0.108 | 0.394 | 0.652 | -0.0118 | 0.379 | -0.273 | -0.577 | 0.32 (inactive) | 0.508 | 0.671 | 0.531 | 0.601 | 0.542 | -0.161
COc1ccc(O[C@H]2C=C[C@@H](c3ccccc3)O[C@@H]2CON=C(C)CCN2CCc3nc(-c4ccccc4)c(-c4ccccc4)cc3C2)cc1 | 0.307 | 0.549 (inactive) | -0.513 (inactive) | -2.92 (inactive) | 0.607 | 0.669 (inactive) | -0.148 | 0.111 | -0.183 | -0.133 | 0.51 | -0.259 | -0.0652 | -0.365 (inactive) | -0.156 | -0.796 | -0.538 | 0.0193 | 0.162 | 0.829
C#CCCCON=C1C[C@@H](O)[C@@H](O)[C@@H]2[C@@H]3C(=O)N(c4ccc(F)cc4F)C(=O)[C@@H]3CC[C@@H]12 | 0.108 | -0.326 (inactive) | -0.117 (inactive) | -1.3 (inactive) | -0.261 | 0.336 (inactive) | -0.124 | 0.561 | 0.0521 | -0.112 | 0.191 | -0.19 | -0.71 | 0.0714 (inactive) | -0.0402 | 0.225 | 0.259 | 0.218 | 0.302 | -0.263
CCN1C(=O)[C@H]2[C@H]3[C@H](O)[C@H](O)CC(=O)[C@H]3CC[C@H]2C1=O | 0.288 | -0.955 (inactive) | -0.38 (inactive) | -0.18 (inactive) | 0.718 | 0.759 (inactive) | -0.228 | 0.675 | 0.386 | -0.0989 | 0.519 | -0.106 | -0.721 | 0.691 (inactive) | 0.406 | 0.713 | 0.371 | 0.396 | 0.776 | -0.249
CCCCC#C[C@@H]1C=C[C@H](OC(C)=O)[C@@H](COC(C)=O)O1 | 0.59 | 0.248 (inactive) | -3.45 (inactive) | -1.25 (inactive) | 0.456 | 0.325 (inactive) | -0.116 | 0.216 | 0.848 | 0.0251 | 0.483 | -0.228 | -0.595 | 1.07 (inactive) | 0.46 | 0.244 | 0.137 | 0.44 | 0.124 | 0.589
O=C(C=Cc1ccc2c(c1)OCO2)c1ccc(F)cc1 | -0.458 | -0.935 (inactive) | -15.1 (active) | 3.87 (inactive) | -0.779 | 0.704 (inactive) | -0.132 | 0.87 | 0.142 | 0.131 | 0.818 | -0.136 | -0.459 | -0.603 (inactive) | 0.498 | -0.296 | 0.549 | 0.801 | 1.52 | 0.239
CC(CCN1CCCCc2nc(C)c(C)cc21)=NOC[C@@H](C)[C@H](OCc1ccccc1)C(C)C | -0.262 | -2.75 (inactive) | -5.66 (inactive) | -0.677 (inactive) | -0.569 | -1.42 (inactive) | -0.467 | -1.02 | -1.53 | -0.551 | -0.399 | -0.624 | -0.579 | -1.22 (inactive) | -1.78 | -1.03 | -1.77 | -2.25 | -0.991 | 0.736
CCCCC#C[C@@H]1C=C[C@H](Oc2ccc(C(=O)OC)cc2)[C@@H](COC(=O)OCC)O1 | 0.888 | 0.143 (inactive) | -19.5 (active) | -0.611 (inactive) | 0.508 | 0.197 (inactive) | -0.115 | 0.198 | 0.531 | -0.0051 | 0.716 | 0.015 | -0.334 | 0.545 (inactive) | 0.785 | 0.277 | 0.385 | 1.05 | 0.414 | 0.273
CCOC(=O)NN=C1C[C@@H](O)[C@@H](O)[C@@H]2[C@@H]3C(=O)N(C(C)(C)C)C(=O)[C@@H]3CC[C@H]12 | -0.247 | 0.438 (inactive) | 0.277 (inactive) | -0.397 (inactive) | -0.3 | 0.443 (inactive) | -0.101 | 0.708 | 0.235 | 0.039 | 0.217 | 0.0171 | -0.398 | -0.626 (inactive) | 0.338 | 0.666 | 0.705 | 0.635 | 0.739 | 0.103
COc1ccc(COC(=O)NN=C2C[C@@H](O)[C@@H](O)[C@@H]3[C@@H]4C(=O)N(c5cccc(Oc6ccccc6)c5)C(=O)[C@@H]4CC[C@@H]23)cc1 | -0.184 | 1.15 (inactive) | 0.897 (inactive) | 0.752 (inactive) | 0.624 | 0.301 (inactive) | 0.162 | -0.516 | -0.732 | -0.0953 | -0.0785 | 0.557 | 1.28 | -0.161 (inactive) | -0.518 | -1.2 | -0.322 | -1.07 | -0.89 | 0.247
